# Assay outcomes (PubChem BioAssay)
# C diff growth – C. difficile growth inhibitors, primary screen, HTS. growth activity, negative = inhibition, % at 16 µg/mL (by protocol). actives 0.25% (n = 86,000). Clostridium difficile clinical isolate growth, OD600, 24 h; hits give low values. AID 1259249, 2017;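 active = mean growth activity at or below -80% and every replicate also at or below -80%; inconclusive = mean at or below -80% but some replicate above -80%; inactive = mean growth activity above -80%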;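 also: 0% = DMSO wells and -100% = levofloxacin 16 µg/mL wells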
# Pf Dd2 growth – P. falciparum Dd2 growth inhibitors, primary screen, SYBR Green fluorescence, single dose replicates; activity change, % at 10 µM; AID 1159554, 2015; 72 h; hits give low values; actives 2.3% (n = 94,000); in the data active = activity change below about -80%; inconclusive = no clear call, values can overlap the other calls
# Tcruzi prolif – T. cruzi intracellular proliferation inhibitors, primary screen, cell-based, beta-gal Tulahuen parasites, NIH3T3 host, luminescence; actives 5.9% (n = 77,000); AID 624255, 2012; T. cruzi beta-gal in NIH3T3, GalScreen luminescence, 90 h; inhibition, % at 8.34 µM;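 active = mean inhibition above about 93%, with at least 55% of replicates each passing it, limit read from the data, passing the limit was not always enough; inconclusive = only one of those two conditions holds; inactive = neither condition holds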
# An asterisk follows results filed as active; ? = inconclusive; . = no result given; ! = not active in a repeat. Sampled rows, rich in hits. Any-hit rate of the full collection: about 6.7%.
SMILES,C diff growth,Pf Dd2 growth,Tcruzi prolif
CC(C)NC(=O)Nc1ccc2c(c1)C(=O)N([C@H](C)CO)C[C@@H](C)[C@H](CN(C)Cc1ccccc1)OCCCC[C@H](C)O2,2,-77,29
C[C@H](CO)N1C[C@H](C)[C@H](CN(C)C(=O)c2cc(Cl)cc(Cl)c2)OCc2ccccc2-c2c(n(C)c3ccccc23)C1=O,1,-87*,.
COc1ccc(NC(=O)Nc2ccc3c(c2)CC(=O)N([C@@H](C)CO)C[C@@H](C)[C@@H](CN(C)CC2CC2)O3)cc1,-2,-83*,29
CC(C)NC(=O)Nc1ccc2c(c1)C(=O)N([C@H](C)CO)C[C@H](C)[C@@H](CN(C)Cc1ccncc1)O2,3,6,.
COc1ccc(S(=O)(=O)N(C)C[C@@H]2Oc3ccc(NS(=O)(=O)c4ccc(C)cc4)cc3CC(=O)N([C@H](C)CO)C[C@@H]2C)cc1,10,-69,-8
COc1cccc(-c2ccc3c(c2)[C@H]2[C@H](CCN2Cc2ccccc2OC)[C@H](CO)N3)c1,-91*,-76,5
C[C@H]1CN([C@@H](C)CO)C(=O)c2c(c3ccccc3n2C)-c2ccccc2CO[C@H]1CN(C)S(=O)(=O)c1cccs1,-5,-39,68
C[C@@H]1CN([C@H](C)CO)C(=O)c2cc(N(C)C)ccc2O[C@@H](C)CCCCO[C@H]1CN(C)S(=O)(=O)c1ccc(Cl)cc1,-4,-84*,57
N#C[C@H]1[C@H](c2ccc(C#Cc3cccc(F)c3)cc2)[C@@H](CO)N1C(=O)C1CCOCC1,3,-29,-12
O=C(CN1CCOCC1)N1CCCCN2[C@H](CO)[C@@H](c3ccc(/C=C/c4ccccc4)cc3)[C@H]2C1,-2,-6,10
CC(C)NC(=O)N1[C@H](C#N)[C@H](c2ccc(C#CC3CCCC3)cc2)[C@@H]1CO,1,-88*,.
C[C@H]1CN([C@@H](C)CO)C(=O)Cc2cc(NS(=O)(=O)c3ccc(Cl)cc3)ccc2O[C@@H]1CN(C)Cc1ccc(C(=O)Nc2ccccc2N)cc1,2,-85*,.
COc1ccc2c3c(n(C)c2c1)[C@H](CO)N(CC1CCOCC1)CC31CN(C(=O)c2cccc(F)c2)C1,5,-58,.
Cc1ccccc1S(=O)(=O)N1[C@H](C#N)[C@H](c2ccc(-c3ccc(F)cc3)cc2)[C@@H]1CO,21,-24,92
C[C@@H]1CN([C@H](C)CO)S(=O)(=O)c2ccc(C3=CCCCC3)cc2O[C@H]1CN(C)C(=O)C1CCC1,9,-13,59
CO[C@@H]1CN(C)C(=O)c2ccc(NC(=O)c3ccc4c(c3)OCO4)cc2OC[C@@H](C)N(CC2CC2)C[C@@H]1C,.,-35,.
CO[C@H]1CN(C)C(=O)c2cc(NC(=O)NC(C)C)ccc2OC[C@H](C)N(Cc2ccc(-c3ccccn3)cc2)C[C@H]1C,.,-8,-32
C[C@H]1CN([C@@H](C)CO)C(=O)c2cc(NC(=O)NC3CCCCC3)ccc2O[C@@H]1CN(C)C(=O)Nc1ccc(C(F)(F)F)cc1,-9,25,-75
C[C@@H]1CCCCO[C@@H](CN(C)Cc2ccc(Cl)c(Cl)c2)[C@@H](C)CN([C@@H](C)CO)C(=O)c2cc(NC(=O)CCC(F)(F)F)ccc2O1,18,-60,85
O=C(C1CCCC1)N1[C@@H](CO)[C@@H](c2ccccc2)C12CN(CCC(F)(F)F)C2,7,-11,.
COc1ccc2c3c([nH]c2c1)[C@H](CO)N(C(C)=O)CC31CN(Cc2cc(-c3ccccc3)on2)C1,-1,-75,.
C[C@@H]1CN([C@@H](C)CO)C(=O)Cc2cc(NS(C)(=O)=O)ccc2O[C@@H]1CN(C)Cc1ccc(C(=O)Nc2ccccc2N)cc1,1,8,.
COCC#Cc1ccc2c(c1)O[C@H](CN(C)Cc1ccncc1)[C@H](C)CN([C@H](C)CO)S2(=O)=O,-2,19,29
COc1ccccc1-c1cccc(-c2nc(C(=O)Nc3nccs3)cc3c2[C@H](CCO)N(C(C)=O)C3)c1,-7,-95*,.
Cc1noc(C)c1NC(=O)N(C)C[C@H]1Oc2ccc(NC(=O)C3CC3)cc2CC(=O)N([C@@H](C)CO)C[C@H]1C,4,-83*,-16
SMILES,C diff growth,Pf Dd2 growth,Tcruzi prolif
COc1ccc(CN(C)C[C@H]2Oc3c(NC(=O)c4nc5ccccc5s4)cccc3C(=O)N([C@@H](C)CO)C[C@@H]2C)cc1,7,-42,92
C[C@H]1CCCCO[C@H](CN(C)S(=O)(=O)c2ccc(Cl)cc2)[C@@H](C)CN([C@@H](C)CO)C(=O)c2cc(NS(=O)(=O)c3ccccc3)ccc2O1,0,-90*,.
C[C@H]1CCCCO[C@@H](CN(C)C(=O)C2CCCCC2)[C@@H](C)CN([C@@H](C)CO)C(=O)c2cc(NC(=O)CCC(F)(F)F)ccc2O1,-4,-82*,-7
C[C@H]1CN([C@@H](C)CO)C(=O)Cc2cc(NC(=O)CCCCCC(=O)Nc3ccccc3N)ccc2O[C@H]1CN(C)Cc1ccc(-c2ccccc2)cc1,0,-82*,43
C[C@@H]1CCCCO[C@@H](CN(C)Cc2ccc(C(F)(F)F)cc2)[C@H](C)CN([C@H](C)CO)C(=O)c2cc(NC(=O)Nc3ccc(C(F)(F)F)cc3)ccc2O1,3,-74,82
Cc1noc(C)c1S(=O)(=O)Nc1ccc2c(c1)C(=O)N([C@@H](C)CO)C[C@H](C)[C@@H](CN(C)Cc1ccc(C(=O)Nc3ccccc3N)cc1)OCCCC[C@@H](C)O2,16,-85*,66
C[C@H](CO)N1C[C@H](C)[C@@H](CN(C)C(=O)c2cccc(F)c2)Oc2cc(C#CC3CC3)ccc2S1(=O)=O,-7,29,.
CC(C)(O)C#Cc1ccc([C@H]2[C@H]3CN(C(=O)c4cccc(F)c4)CCCCN3[C@H]2CO)cc1,11,24,79
C/C=C/c1ccc([C@H]2[C@@H](CO)N(CC3CCCC3)C23CN(C(=O)CC2CC2)C3)cc1,-1,-87*,.
C[C@H]1CN([C@@H](C)CO)C(=O)c2cc(C3=CCCCC3)cnc2O[C@@H]1CN(C)C(=O)Nc1ccccc1,-17,.,19
Cc1ccc(S(=O)(=O)Nc2ccc3c(c2)C(=O)N([C@@H](C)CO)C[C@H](C)[C@@H](CN(C)C(=O)Nc2cccc4ccccc24)OCCCC[C@@H](C)O3)cc1,-7,-85*,95
C[C@@H]1CCCCO[C@@H](CN(C)C(=O)Nc2cccc3ccccc23)[C@H](C)CN([C@H](C)CO)C(=O)c2cc(NC(=O)Nc3ccc4c(c3)OCO4)ccc2O1,9,-90*,86
C[C@@H]1CN([C@@H](C)CO)C(=O)c2cccc(NC(=O)CCCCCC(=O)Nc3ccccc3N)c2O[C@@H]1CN(C)S(=O)(=O)c1ccc(F)cc1,-5,-92*,.
CCCC(=O)N1CCC2(CC1)CN(Cc1cccnc1)[C@@H](CO)c1[nH]c3cc(OC)ccc3c12,45,-90*,.
CCCN(C)C[C@H]1OCCCC[C@@H](C)Oc2ccc(NS(=O)(=O)c3cccs3)cc2C(=O)N([C@H](C)CO)C[C@@H]1C,-2,-86*,.
CC(C)NC(=O)Nc1cccc2c1O[C@@H](CN(C)Cc1ccc3c(c1)OCO3)[C@H](C)CN([C@H](C)CO)C2=O,-2,-3,.
Cn1cnc(S(=O)(=O)N[C@@H]2CC[C@H](CC(=O)Nc3ccc(-c4ccccc4)cc3)O[C@@H]2CO)c1,-1,-3,21
CCC(=O)N1C[C@H](C)[C@H](OC)CN(C)C(=O)c2ccc(NC(=O)c3cc(C)on3)cc2OC[C@H]1C,1,-21,-22
O=C(C[C@@H]1CC[C@@H]2[C@H](COC[C@@H](O)CN2C(=O)Nc2cc(Cl)cc(Cl)c2)O1)N1CCCCC1,.,6,79
COc1ccc2c3c(n(C)c2c1)[C@H](CO)NCC31CN(CC2CC2)C1,4,9,.
